TEAD-YAP block = TEAD-YAP interaction inhibition; HEK-TIYL cells, TEAD-Gal4/YAP UAS-luciferase luminescence; 1.4% of 640,000 active; inhibition, % at 9.12 µM; AID 1259422; in the data active means inhibition above about 32%;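 further: 0% = median of test compound wells and 100% = reference inhibitor wells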
MITF inh = inhibitors of human MITF. O75030. AlphaScreen MITF homodimerization, bead proximity signal. inhibition, % at 2.6 µM. 0.91% of 650,000 active. AID 1259374; in the data active means inhibition above about 50%;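 further: 0% = vehicle wells with protein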
GPR151 ag = activators of human GPR151; PathHunter beta-arrestin GPR151 cells, luminescence; activation, % at 11.2 µM; 1% of 650,000 active; AID 1508602; in the data active means activation above about 4.9%;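 further: 0% = median of compound wells and 100% = cells with positive control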
Target sequence (Q8TDV0 whole entry, looked up): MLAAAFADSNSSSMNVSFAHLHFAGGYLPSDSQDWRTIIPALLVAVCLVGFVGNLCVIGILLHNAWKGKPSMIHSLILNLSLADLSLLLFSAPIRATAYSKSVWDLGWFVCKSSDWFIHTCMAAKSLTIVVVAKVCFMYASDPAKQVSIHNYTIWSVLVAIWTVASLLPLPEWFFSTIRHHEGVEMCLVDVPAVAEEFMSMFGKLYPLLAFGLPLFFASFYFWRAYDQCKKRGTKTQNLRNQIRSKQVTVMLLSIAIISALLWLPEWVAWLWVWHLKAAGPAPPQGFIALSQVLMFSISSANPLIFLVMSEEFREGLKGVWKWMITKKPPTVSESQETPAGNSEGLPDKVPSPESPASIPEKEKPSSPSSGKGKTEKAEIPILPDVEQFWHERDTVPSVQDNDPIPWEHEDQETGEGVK
FBW7 activator = activators of human E3 ligase FBW7; Q969H0; AlphaScreen FBW7–phospho-cyclin E peptide binding, activator screen; normalized activity (activation), % at 26.1 µM; 0.13% of 650,000 active; AID 1259310; in the data active means normalized activity above about 1.9%;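 further: purified mutant Fbw7 with reduced substrate affinity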
Starred values were filed as active, the others as inactive; ! = a repeat was not active. Most compounds without a hit are left out; they make up all but 3.4% or so of the library.

SMILES | TEAD-YAP block | MITF inh | GPR151 ag | FBW7 activator
COc1ccc2ccc(OC)c(/C=C3/C(=O)Nc4ccccc43)c2c1 | 53* | -3 | 0 | 0
c1ccc(NNC2=Nc3ccccc3CCC2)cc1 | 36* | 3 | 0 | 0
Cc1ncoc1C(=O)NC1CCCc2c1cnn2-c1ccc(F)cc1F (configuration not stated) | 45* | 6 | 0 | 0
Cc1nc(C)n(-c2ccc(Nc3nc(-c4cnn(C)c4)cc(N(C)C)n3)cc2)n1 | 33* | 15 | -2 | 0
Cc1ccc(-n2c(=S)sc3c(=O)n(-c4ccccc4)c(SCC(=O)c4ccc(F)cc4)nc32)cc1C | -4 | 5 | 0 | 0
CCC(C)(C)NC(=O)CN(C(=O)CCC(=O)Nc1nccs1)c1ccccc1C | -10 | -10 | 1 | 0
CN(C)CCNC(=O)c1ccc2c(c1)CC(c1nc3ccc(-c4ccnc(N)n4)cc3[nH]1)CO2 (configuration not stated) | -2 | 38 | -1 | 0
FC(F)(F)C(F)(F)c1nnc2c3ccccc3c(N3CCNCC3)nn12 | -7 | -2 | 2 | 0
CCOC(=O)[C@@H]1C(=O)NC(SC)=C(C#N)[C@H]1c1ccccc1OC | -16 | -3 | 2 | 1
COc1cc(OC)cc(C(=O)N/N=C(\C)CC(=O)Nc2ccccn2)c1 | 56* | -2 | 0 | 0
COc1ccc(Nc2nc(N3CCCC3)nc3[nH]ncc23)cc1 | 48* | -14 | 0 | 0
Cc1ccc(C(=O)c2oc3ccc4c(C)cc(=O)oc4c3c2-c2ccccc2)cc1 | 62* | -5 | -1 | 0
CC(=O)N1CCN(Cc2ccc3c(c2)CN(C(=O)c2cc(F)cc(F)c2)CCO3)CC1 | 0 | 7 | 0 | 0
O=C(O)CNC(=O)CNS(=O)(=O)c1ccc([N+](=O)[O-])cc1 | -1 | -6 | 0 | 0
COc1cc(/C=C/c2[nH]c(=O)[nH]c(=O)c2[N+](=O)[O-])cc(Cl)c1O | 2 | 11 | 0 | 0
C=CCn1c(=O)c2c(nc3n(-c4ccccc4C)c(C)cn23)n(C)c1=O | 6 | 23 | 0 | 2.1*
COc1c2occc2cc2ccc(=O)oc12 | -2 | 1 | -1 | 2.0*!
COc1ccc(N2C(C(C)=O)=NN(c3ccc(Cl)cc3)C2c2ccc(OCc3c(Cl)cccc3Cl)c(OC)c2)cc1 (configuration not stated) | -1 | 7 | 0 | 0
COc1cc(/C=N/NC(=O)c2n[nH]c3c2CCCC3)ccc1O | 36* | 10 | -1 | 0
Cc1cc(NC(=O)Cn2nc(C(=O)N3CCOCC3)cc2C)c2ccccc2n1 | -8 | -20 | -1 | 0
COc1ccc(Nc2cc(N3CCCCC3C)c3noc4c3c2C(=O)c2ccccc2-4)cc1 (configuration not stated) | 25 | 51* | -2 | -1
COc1ccc(CNc2ccc3ncc(-c4ccc(O)c(OC)c4)n3n2)cc1 | 1 | 14 | 0 | 0
c1ccc2c(NCCc3cnc[nH]3)c3ccccc3nc2c1 | 77* | 12 | -2 | 0
Cc1[nH]c2ccccc2c1C(C[N+](=O)[O-])c1ccc([N+](=O)[O-])cc1 (configuration not stated) | 11 | 5 | 0 | 0
CCOc1ccc(/C(O)=C2/C(=O)C(=O)N(CCO)C2c2ccc([N+](=O)[O-])cc2)cc1 (configuration not stated) | 0 | -12 | -1 | 0
SMILES | TEAD-YAP block | MITF inh | GPR151 ag | FBW7 activator
CC1(Cc2ccc(F)cc2)C(=O)Nc2ccc(-c3cccnc3)cc21 (configuration not stated) | 38* | 6 | 0 | 0
Nc1cccc(-c2nc(NCCCN3CCCC3=O)c3ncn(-c4ccccc4)c3n2)c1 | 59* | 5 | 0 | 0
O=C(N/N=C\c1cccc(Cl)c1)c1n[nH]c2c1CCCC2 | 25 | 16 | 1 | 0
CCc1ccc(C2=CC(c3ccc(OC)c(OC)c3)n3ncnc3N2)cc1 (configuration not stated) | 33* | -2 | 5 | 0
Cc1ccc(N/C(N)=N/c2nc(C)cc(C)n2)cc1 | 7 | 11 | -1 | 0
COc1ccc2cc(S(=O)(=O)n3cnc4cc(C)c(C)cc43)ccc2c1 | 67* | 11 | 1 | 0
NC1=NC(=O)C(CC(=O)Nc2ccc(NC(=O)CC3SC(N)=NC3=O)cc2)S1 (configuration not stated) | 4 | 55* | 0 | 0
c1ccc2c(c1)nnn1c3ccccc3nc21 | 35* | 4 | -9 | 0
Cc1cccc(NC(c2cccc(F)c2)c2ccc3cccnc3c2O)n1 (configuration not stated) | 40* | 5 | -1 | 0
OC(CNC1CCCC1)COc1ccc(OCC(O)CNC2CCCC2)cc1 (configuration not stated) | 9 | 5 | 3 | 0
COc1cc(-c2nc3ccc(C(=O)NCCc4ccc(C)cc4)cc3nc2-c2cc(OC)c(OC)c(OC)c2)cc(OC)c1OC | 38* | 22 | 1 | 1
CN1C(=O)C(=Cc2ccco2)C(=O)N(C)C1=S | 6 | 71* | -1 | -1
CCCCOc1c(I)cc(C(=O)O)cc1OCC | -3 | -9 | 0 | 0
O=C(N/N=C\c1ccc(O)cc1O)c1ccccn1 | 17 | 65* | -5 | -1
Cc1sc2nc(CSCC(=O)NCC(F)(F)F)[nH]c(=O)c2c1C | 3 | 7 | 2 | 0
CC(=O)Nc1nc(-c2ccc3c(c2)CCN3C(=O)C2CC2)c(C)s1 | 75* | 3 | 1 | 0
COc1ccc(OC)c(/C=N/NC(=O)c2[nH]ncc2Br)c1 | -33 | 12 | -2 | 0
COc1ccc(OC)c(-n2c(C)cc(/C=C3/C(=N)N4C=CSC4=NC3=O)c2C)c1 | 28 | -4 | 1 | 0
CN(CC(=O)NC1CCCCCC1)c1nnc(N2CCCC2=O)s1 | -2 | 9 | -2 | 1
COc1ccc(S(=O)(=O)N2CCN(CC(=O)c3ccc(O)c(O)c3)CC2)cc1 | -2 | 81* | -2 | 0
CCOc1cc(S(=O)(=O)NCc2ccncc2)ccc1F | 54* | 2 | 0 | 1
Cc1ccc(C2=CC(c3ccccc3)n3c(nc4ccccc43)N2)cc1 (configuration not stated) | 15 | 0 | -5 | 0
COCCOC(=O)c1[nH]c2c(c1C)C(=O)CC(c1ccc(F)cc1)C2 (configuration not stated) | 35* | 7 | 0 | 0
COc1ccc(-c2ccc(C)c(NC(=O)Cc3ccc(OC)c(OC)c3)c2)nn1 | 64* | 10 | 0 | 1
CCOC(=O)C1=C(C)NC2=C(C(=O)C(C(=O)OCC)C(c3ccccc3OC)C2)C1c1cc(OC)ccc1OC (configuration not stated) | 10 | 4 | -2 | 0
COc1cc(NC(=O)c2cccnc2)c2ncccc2c1 | 79* | 1 | 0 | 0
O/N=C1\CCCC\C1=C\c1ccco1 | -13 | 4 | 2 | 0
CC(C)COC(=O)Sc1nc2ccccc2[nH]1 | -6 | -17 | 1 | 0
COc1ccc(N=Cc2nc(-c3cccc4ccccc34)oc2O)c([N+](=O)[O-])c1 | 1 | -6 | -1 | 0
O=C(CN1C(=O)CSC1=O)c1ccc(Cl)cc1 | 0 | -6 | 1 | 0
